High-throughput results as filed in PubChem BioAssay.
GPT2 inh = Primary qHTS assay for inhibitors of Glutamate pyruvate transaminase 2 (GPT2); Alanine aminotransferase 2 (Homo sapiens), Q8TD30; Recombinant GPT2, coupled pyruvate oxidase/HRP Amplex Red fluorescence; Potency, µM (highest dose often 57.7 µM), for inactives: at the highest dose activity change, negative = inhibition, hits mostly inhibitors; 100,000 compounds, 0.25% hits; further: nearly all actives have a fitted effect of over 60% in size
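GPT2 10ng/uL, a-KG 250uM, L-Ala 2mM, HEPES pH7.5 + 0.0001% Tween; 30 min RT. Then Amplex mix (PO/HRP/ThPP), 30 min RT dark, fluorescence. AOA 50uM used as positive control.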
NIH3T3 tox = Cytotoxic Profiling in NIH 3T3 Cell Line of Diverse Libraries Using Quantitative High-Throughput Screening | NIH 3T3 viability, CellTiter-Glo ATP luminescence, 48-72 h | Potency, µM (top dose mostly 96.7 µM), for inactives: top-dose activity change, negative = cytotoxicity, hits mostly inhibitors | 94,000 compounds, 4.3% hits | AID 1345082, 2018; further: nearly all actives have a fitted effect of over 55% in size
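Luminescent ATP readout (CellTiter-Glo, 10 min RT) after 48 or 72 hr compound exposure of NIH 3T3 cells seeded at 400 cells/well in 1536-well format; quantitative HTS.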
HEK cytotox = Cytotoxic Profiling in HEK 293 Cell Line of Diverse Libraries Using Quantitative High-Throughput Screening; 94,000 compounds, 6.6% hits; Potency, µM (titrated, usually from 115 µM), for inactives: at the highest dose activity change, negative = cytotoxicity, actives largely listed as inhibitors; AID 1345083, 2018; HEK 293 viability, ATP luminescence (CellTiter-Glo), 48-72 h; further: nearly all actives have a fitted effect of over 60% in size
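ATP-coupled CellTiter-Glo luminescence served as viability read-out, recorded 10 min after reagent addition at room temperature. HEK 293 cells, 250 cells/well, had been incubated with pintool-transferred compound for 48 or 72 hr at 37 degree Celsius.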
FLuc inh = Firefly luciferase inhibition profiling of diverse chemical library using quantitative high-throughput screening. 76,000 compounds, 2.5% hits. AID 1347043, 2019. purified P. pyralis luciferase, luminescence, biochemical. Potency, µM (series often up to 115 µM), most hits filed as inhibitors. Luciferin 4-monooxygenase (Photinus pyralis), P08659; further: nearly all actives have a fitted effect of over 65% in size
Target sequence (P08659 whole entry, looked up): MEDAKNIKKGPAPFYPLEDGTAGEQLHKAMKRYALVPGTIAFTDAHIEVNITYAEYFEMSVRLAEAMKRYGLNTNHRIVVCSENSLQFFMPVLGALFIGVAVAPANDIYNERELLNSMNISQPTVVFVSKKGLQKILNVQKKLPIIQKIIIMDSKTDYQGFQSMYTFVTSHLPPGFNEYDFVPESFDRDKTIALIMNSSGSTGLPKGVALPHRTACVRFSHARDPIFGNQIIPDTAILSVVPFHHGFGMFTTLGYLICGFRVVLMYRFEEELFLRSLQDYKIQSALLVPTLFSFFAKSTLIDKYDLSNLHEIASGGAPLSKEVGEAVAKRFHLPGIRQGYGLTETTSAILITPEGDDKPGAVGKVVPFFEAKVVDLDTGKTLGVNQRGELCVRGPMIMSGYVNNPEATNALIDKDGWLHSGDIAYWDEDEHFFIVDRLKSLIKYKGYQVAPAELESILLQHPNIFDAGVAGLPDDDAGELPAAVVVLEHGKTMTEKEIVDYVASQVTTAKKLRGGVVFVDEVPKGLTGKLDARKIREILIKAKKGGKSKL
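Purified P. pyralis luciferase (10nM final) in 50mM Tris acetate pH 7.5, 10mM Mg acetate, 0.01% Tween-20, 0.05% BSA with 10uM D-luciferin and 10uM ATP. Compounds titrated qHTS. Luminescence imaged on CCD.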
hNpr1 antagonist = Natriuretic polypeptide receptor (hNpr1) antagonism - Primary qHTS. Atrial natriuretic peptide receptor 1 (Homo sapiens), P16066. HEK293 hNpr1 GloSensor cGMP, ANP-stimulated luminescence. Potency, µM (doses to about 46.3 µM), for the others: top-dose activity change, negative = inhibition, usual class: inhibitors. 76,000 compounds, 1.6% hits. AID 1347048, 2019; calls by dose curve; further: nearly all actives have a fitted effect of over 60% in size
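Compound pre-incubated 30 min at room temperature on GloSensor-loaded HEK293 cells stably carrying hNpr1 and the pGS-40F cGMP biosensor. Stimulation uses hNppA at 0.1 nM final; luminescence is taken at baseline and 20 min post-agonist.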
The depositor's hits bear a star; [ ] = dose if it differs, or a comment. Only some compounds are listed: those with a hit (about 10% of all), similar ones and a draw of the others. Unless noted, the call rests on the fitted dose curve; in most records, active means well fitted curve in the direction sought with a large enough effect; inconclusive means small, poorly fitted or top-dose-only effect, or another doubt; inactive means no such curve, though single readings can be large; an effect the other way counts as inactive or inconclusive. On the % scale 0 is the no-effect control and ±100 the full control effect; potency means the concentration at half of the fitted maximal effect.

For COc1ccccc1N1CCN(C(=O)c2ccc3c(c2)C(O)CCCCCN3C)CC1 (centres undefined) the results were GPT2 inh inactive, NIH3T3 tox inconclusive, HEK cytotox 45µM*, FLuc inh inactive and hNpr1 antagonist -18%.
`COCCC(=O)N1CCC2(CC1)CC(CCOc1ccncc1)CCO2` (centres undefined) gave GPT2 inh 2%, NIH3T3 tox -20% and HEK cytotox inconclusive.
For COc1cccc(C(=O)N2CCN(CCCn3nc4n(c3=O)CCCC4)CC2)c1 the results were NIH3T3 tox -23% and HEK cytotox -12%.
`O=C1CCCCC(C(=O)NCc2ccc(F)cc2)N1` (centres undefined) gave GPT2 inh 1%, NIH3T3 tox 5%, HEK cytotox -1%, FLuc inh inactive and hNpr1 antagonist 4%.
Cc1nn(-c2ccccc2)c(C)c1[C@@H]1C=C[C@@H](NCc2ccc(F)cc2)C1 was read as GPT2 inh -5%[88.5 µM], NIH3T3 tox inconclusive, HEK cytotox 63µM*, FLuc inh inconclusive and hNpr1 antagonist -23%[70.6 µM].
`CN(C)C(=O)c1ccc(OC2CCN(C(=O)c3ccc(Cl)cc3)CC2)nc1` gave GPT2 inh inactive, NIH3T3 tox 40µM*, HEK cytotox inconclusive, FLuc inh inactive and hNpr1 antagonist -17%.
`CC(=O)N1CCC(C2CCN(Cc3ccccc3C)C2)CC1` (centres undefined) gave GPT2 inh 3%, NIH3T3 tox -18%, HEK cytotox -23%, FLuc inh inactive and hNpr1 antagonist 9%.
Screening CN1c2cc(C(=O)Nc3ccc(F)c(Cl)c3)ccc2C(=O)N2CCCCC21 (centres undefined) returned GPT2 inh inactive, NIH3T3 tox inconclusive, HEK cytotox inconclusive, FLuc inh inactive and hNpr1 antagonist 0%.
For COc1ccc2[nH]c3c(c2c1)CCNC31CCN(Cc2ccc(F)c(F)c2)CC1 the results were GPT2 inh -6%, NIH3T3 tox 35µM*, HEK cytotox inconclusive, FLuc inh inactive and hNpr1 antagonist -12%.
`O=C1CC2(CCN(C(=O)C3CCN([S+](=O)([O-])c4cccs4)CC3)CC2)Oc2ccccc2N1` gave GPT2 inh inactive, NIH3T3 tox inconclusive and HEK cytotox 28µM*.
Screening O=C(NCCc1ccc(F)cc1)c1nc2cccnc2n(Cc2ccccc2)c1=O returned GPT2 inh 1%, NIH3T3 tox inconclusive and HEK cytotox inconclusive.
`CCN1CCN(C(=O)c2ccc3nnc(-c4cccc(C(F)(F)F)c4)n3c2)CC1` gave GPT2 inh inactive, NIH3T3 tox -7% and HEK cytotox -3%.
CCn1ncc(N2CCCC(CC(=O)Nc3cc(OC)cc(OC)c3)C2)cc1=O (centres undefined) was read as GPT2 inh inactive, NIH3T3 tox 40µM*, HEK cytotox -1%, FLuc inh inactive and hNpr1 antagonist 4%.
CCCC(=O)Nc1cc(-c2cccnc2)nn1-c1ccccc1 was read as GPT2 inh -6%[88.5 µM], NIH3T3 tox -2%[138 µM] and HEK cytotox -5%[172 µM].
For O=S1(=O)NC2(CCCN(Cc3ccc(Cl)cc3)C2)COc2ccccc21 (centres undefined) the results were GPT2 inh 3%, NIH3T3 tox 45µM* and HEK cytotox inconclusive.
Screening Cc1nc(CCC(=O)NCc2ccc3[nH]c(-c4ccccc4F)c(C)c3c2)n[nH]1 returned GPT2 inh inactive, NIH3T3 tox inconclusive, HEK cytotox inconclusive, FLuc inh 16µM* and hNpr1 antagonist -1%.
Screening COc1ccccc1Nc1ccnc(N2CCN(C(=O)NC(C)C)CC2)n1 returned GPT2 inh inactive, NIH3T3 tox inconclusive and HEK cytotox inconclusive.
For CSc1cccc(NC(=O)c2ccc3c(c2)N(C)C2CCCCN2C3=O)c1 (centres undefined) the results were GPT2 inh inactive, NIH3T3 tox inconclusive, HEK cytotox 40µM*, FLuc inh inconclusive and hNpr1 antagonist -7%.
O=C(NCC1CC1)c1cn2cc(-c3cccc(C(F)(F)F)c3)sc2n1 was read as GPT2 inh -2%, NIH3T3 tox -28% and HEK cytotox inconclusive.
For Cc1ccc(C(=O)N2CCC(Cc3nc(-c4cnccn4)no3)CC2)c(C)c1 the results were GPT2 inh -1%, NIH3T3 tox -13%, HEK cytotox inconclusive, FLuc inh inactive and hNpr1 antagonist -18%.
`Cc1cc2cc(-c3c(C)noc3C)nc(-c3ccc(CO)cc3)c2o1` gave GPT2 inh inconclusive, NIH3T3 tox 28µM*, HEK cytotox inconclusive, FLuc inh inactive and hNpr1 antagonist -2%[70.6 µM].
For CC(=O)Nc1cc(-c2ccccn2)nn1-c1ccccc1 the results were GPT2 inh -3%[88.5 µM], NIH3T3 tox 0%[138 µM] and HEK cytotox inactive.
Screening Cc1cccc(-c2cccc(CN3CCC(NC(=O)NC4CCCC4)CC3)c2)c1 returned GPT2 inh 3%, NIH3T3 tox inconclusive and HEK cytotox -21%.
COc1ccc(CCNC(=O)C2CN(C3CCCCC3)C(=O)N2)cc1 (centres undefined) was read as GPT2 inh 2%[88.5 µM], NIH3T3 tox -17%[138 µM] and HEK cytotox -31%[172 µM].
Screening CCc1ccccc1OCC(=O)c1ccc2c(c1)N(CC(=O)Nc1ccc(F)cc1)C(=O)CO2 returned GPT2 inh -7%, NIH3T3 tox 32µM*, HEK cytotox 40µM*, FLuc inh inactive and hNpr1 antagonist -3%.
Screening Cc1ccccc1N(C)C1CN(Cc2cccnc2)C1 returned GPT2 inh inactive, NIH3T3 tox -25%[138 µM] and HEK cytotox inconclusive.
For CCc1ccc(CN2CCCC(CO)(Cc3ccc(F)cc3F)C2)cc1 (centres undefined) the results were GPT2 inh -5%, NIH3T3 tox 79µM*, HEK cytotox inconclusive, FLuc inh inactive and hNpr1 antagonist -1%.
For COc1ccc(F)cc1-c1cccc(C(=O)NCC(=O)NCCc2cccc(F)c2)c1 the results were NIH3T3 tox inconclusive and HEK cytotox 40µM*.
COCCN1C(=O)c2ccccc2C(C(=O)Nc2ccc(C)cn2)C12CCCCC2 (centres undefined) was read as GPT2 inh 0%, NIH3T3 tox -30%, HEK cytotox -15%, FLuc inh inactive and hNpr1 antagonist 1%.
